From PubChem BioAssay (Tox21)
Results filed as inconclusive are left out. Entries that show only a call come without a potency. A number with no mark means an inactive call. The source made the active and inactive calls. Unless noted, calls come from the whole dose curve; as a rule, active = well fitted curve in the direction sought with a large enough effect in the repeat runs; inconclusive = weak or mixed curves; inactive = no such curve, though single readings can be large; an effect the other way counts as inactive or inconclusive.

What was measured:
[1] = qHTS assay to identify aromatase inhibitors - cell viability counter screen (AID 743084);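 note: cells stimulated with testosterone during compound exposure; nearly all actives have a fitted effect of over 55% in size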
[2] = qHTS assay to identify small molecule that activate the aryl hydrocarbon receptor (AhR) signaling pathway - cell viability counter screen (AID 743086);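 note: HepG2 liver cells carrying the AhR DRE luciferase reporter; series mostly up to about 70 µM; nearly all actives have a fitted effect of over 45% in size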
Method in brief: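 Cytotoxicity counter screen: CellTiter-Fluor signal (30 min, 37 C) in 4000 HepG2 cells/well carrying the DRE-luciferase reporter, following 24 h compound exposure at 37 C.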

[3] = molecular target: Peroxisome proliferator-activated receptor gamma (Homo sapiens) (UniProt P37231); test: qHTS assay to identify small molecule agonists of the peroxisome proliferator-activated receptor gamma (PPARg) signaling pathway (AID 743094; active = well fitted activation curve with a large enough effect in the signal ratio in the repeat runs, not every such curve was filed as active; the % refers to the signal ratio)
Sequence of Peroxisome proliferator-activated receptor gamma (Homo sapiens) (P37231 whole entry, looked up): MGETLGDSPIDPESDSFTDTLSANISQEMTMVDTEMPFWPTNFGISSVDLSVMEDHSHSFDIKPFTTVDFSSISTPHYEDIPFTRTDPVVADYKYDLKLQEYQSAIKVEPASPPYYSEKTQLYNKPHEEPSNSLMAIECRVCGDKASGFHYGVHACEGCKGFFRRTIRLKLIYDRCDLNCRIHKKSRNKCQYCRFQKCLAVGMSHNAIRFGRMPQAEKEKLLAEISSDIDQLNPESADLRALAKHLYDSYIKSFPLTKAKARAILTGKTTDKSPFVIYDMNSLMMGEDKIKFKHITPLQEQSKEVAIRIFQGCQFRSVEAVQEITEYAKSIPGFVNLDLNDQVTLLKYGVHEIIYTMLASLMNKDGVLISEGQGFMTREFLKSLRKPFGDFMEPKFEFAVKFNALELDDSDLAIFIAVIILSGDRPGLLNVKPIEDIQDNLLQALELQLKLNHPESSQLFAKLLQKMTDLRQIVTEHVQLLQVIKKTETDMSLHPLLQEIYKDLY
Method in brief: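 Stably transfected HEK293H cells (GeneBLAzer PPARg UAS-bla) were incubated with test substances for 17 h at 37C after a 5 h pre-incubation; beta-lactamase activity was then detected by FRET substrate fluorescence.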

[4] = molecular target: Peroxisome proliferator-activated receptor gamma (Homo sapiens) (UniProt P37231); test: qHTS assay to identify small molecule antagonists of the peroxisome proliferator-activated receptor gamma (PPARg) signaling pathway (AID 743191; calls by dose curve; note: series mostly up to about 63 µM; nearly all actives have a fitted effect of over 30% in size)
Method in brief: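 Beta-lactamase reporter under UAS control in HEK293H PPARg-bla cells; compound treatment 17 h at 37C. Read-out: fluorescence intensity after 1 h room-temperature incubation with LiveBLAzer B/G FRET substrate.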

[5] = qHTS assay to identify small molecule antagonists of the peroxisome proliferator-activated receptor gamma (PPARg) signaling pathway - cell viability counter screen (AID 743194); note: nearly all actives have a fitted effect of over 55% in size; note: potency is the fitted concentration of half-maximal effect
Method in brief: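 Viability was measured as CellTiter-Glo luminescence in GeneBLAzer PPARg UAS-bla HEK293H cells. These cells had been exposed 17 h at 37 C to compounds together with rosiglitazone at 50 nM final, with the beta-lactamase readout taken in the same wells.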

[6] = qHTS assay for small molecule agonists of the antioxidant response element (ARE) signaling pathway (AID 743202; active = well fitted activation curve with a large enough effect in the signal ratio in the repeat runs, not every such curve was filed as active; the % refers to the signal ratio)
Method in brief: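 An ARE-responsive beta-lactamase gene stably integrated in HepG2 cells serves as reporter. After 5 h plating and 16 h compound incubation at 37 C, fluorescence of the B/G FRET substrate was measured.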

[7] = qHTS assay for small molecule agonists of the antioxidant response element (ARE) signaling pathway - cell viability counter screen (AID 743203; calls by dose curve; note: nearly all actives have a fitted effect of over 55% in size)
Method in brief: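 Cells (ARE-bla HepG2, 2,000/well) receive DMSO-dissolved compounds after a 5 hrs rest. Plates incubate 16 hrs at 37C/5% CO2. CellTiter-Glo luminescence is then recorded after 30 min at room temperature.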

[8] = qHTS assay for small molecule activators of the heat shock response signaling pathway - cell viability counter screen (AID 743209); note: nearly all actives have a fitted effect of over 50% in size
Method in brief: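 Quantitative HTS format, Tox21 10K library. HeLa cells carrying an HSE-driven beta-lactamase reporter were treated 5 h at 37 C, then assessed for viability by CellTiter-Glo luminescence.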

[9] = qHTS assay for small molecule activators of the heat shock response signaling pathway (AID 743210; active = well fitted activation curve with a large enough effect in the signal ratio in the repeat runs, with a control signal flat, not every such curve was filed as active; the % refers to the signal ratio;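 note: HeLa cells with beta-lactamase reporter driven by heat shock elements; series mostly up to about 63 µM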)
Method in brief: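 In HSE-bla HeLa cells, 5 h compound incubation (37 C) precedes addition of LiveBLAzer B/G substrate; after 2.5 h at room temperature, fluorescence intensity indicates reporter induction.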

[10] = qHTS assay to identify small molecule agonists of the peroxisome proliferator-activated receptor delta (PPARd) signaling pathway - cell viability counter screen (AID 743211); note: nearly all actives have a fitted effect of over 55% in size
Method in brief: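 HEK293H PPARd-bla, 3000 cells/well; 5 h preincubation 37C/5% CO2; cpd in DMSO, 17 h 37C; B/G FRET substrate 2 h RT; CellTiter-Glo 30 min RT, luminescence.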

[11] = molecular target: Peroxisome proliferator-activated receptor delta (Homo sapiens) (UniProt Q03181); test: qHTS assay to identify small molecule agonists of the peroxisome proliferator-activated receptor delta (PPARd) signaling pathway (AID 743212; calls by dose curve)
Sequence of Peroxisome proliferator-activated receptor delta (Homo sapiens) (Q03181 whole entry, looked up): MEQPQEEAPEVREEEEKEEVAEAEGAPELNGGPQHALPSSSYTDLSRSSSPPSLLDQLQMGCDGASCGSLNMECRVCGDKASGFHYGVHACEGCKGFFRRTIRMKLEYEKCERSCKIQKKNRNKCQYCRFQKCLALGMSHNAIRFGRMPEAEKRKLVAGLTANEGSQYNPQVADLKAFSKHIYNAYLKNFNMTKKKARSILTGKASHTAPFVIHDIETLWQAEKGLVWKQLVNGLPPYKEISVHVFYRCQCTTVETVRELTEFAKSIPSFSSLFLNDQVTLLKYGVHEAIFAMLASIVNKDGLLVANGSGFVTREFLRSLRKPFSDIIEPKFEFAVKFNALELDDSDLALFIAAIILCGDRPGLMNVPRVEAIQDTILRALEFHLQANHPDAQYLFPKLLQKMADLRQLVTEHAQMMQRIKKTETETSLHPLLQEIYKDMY
Method in brief: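 HEK293H UAS-bla reporter cells, human PPARd system; compounds delivered in DMSO after 5 h plating, then at 37 C. Beta-lactamase FRET read, 2 h RT substrate step.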

[12] = qHTS assay to identify small molecule antagonists of the peroxisome proliferator-activated receptor delta (PPARd) signaling pathway - cell viability counter screen (AID 743213); note: nearly all actives have a fitted effect of over 50% in size
Method in brief: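 CellTiter-Glo was added to PPARd-bla HEK293H wells following 17 h compound treatment in the presence of 300 nM L165041. Luminescence was recorded after 30 min at room temperature.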

[13] = molecular target: Peroxisome proliferator-activated receptor delta (Homo sapiens) (UniProt Q03181); test: qHTS assay to identify small molecule antagonists of the peroxisome proliferator-activated receptor delta (PPARd) signaling pathway (AID 743215; active = well fitted inhibition curve with a large enough effect in the signal ratio in the repeat runs, not every such curve was filed as active; the % refers to the signal ratio;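 note: cells stimulated with agonist L165041 at 300 nM final during compound exposure; series mostly up to about 62 µM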)
Method in brief: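 Antagonist-mode beta-lactamase reporter screen: HEK293H cells with UAS-bla under PPARd control, stimulated by 300 nM L165041 (final) alongside test compound for 17 h at 37 C, then FRET fluorescence after 2 h substrate incubation.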

[14] = molecular target: Bile acid receptor (Homo sapiens) (UniProt Q96RI1); test: qHTS assay to identify small molecule antagonists of the farnesoid-X-receptor (FXR) signaling pathway (AID 743217; active = well fitted inhibition curve with a large enough effect in the signal ratio in the repeat runs, not every such curve was filed as active; the % refers to the signal ratio)
Sequence of Bile acid receptor (Homo sapiens) (Q96RI1 whole entry, looked up): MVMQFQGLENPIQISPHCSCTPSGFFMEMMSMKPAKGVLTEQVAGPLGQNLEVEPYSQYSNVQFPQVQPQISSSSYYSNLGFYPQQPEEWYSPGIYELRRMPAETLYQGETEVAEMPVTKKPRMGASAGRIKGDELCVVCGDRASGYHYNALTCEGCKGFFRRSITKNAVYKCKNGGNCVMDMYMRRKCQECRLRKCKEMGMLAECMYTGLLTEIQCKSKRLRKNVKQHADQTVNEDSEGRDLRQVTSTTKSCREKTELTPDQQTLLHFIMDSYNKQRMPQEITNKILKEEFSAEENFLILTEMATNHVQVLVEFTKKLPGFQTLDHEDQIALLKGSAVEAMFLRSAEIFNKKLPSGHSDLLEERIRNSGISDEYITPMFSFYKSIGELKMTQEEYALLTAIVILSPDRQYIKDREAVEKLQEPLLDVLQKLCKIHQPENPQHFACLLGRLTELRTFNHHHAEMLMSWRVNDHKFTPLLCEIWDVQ
Method in brief: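 Beta-lactamase reporter under UAS control in HEK 293T cells; compound exposure 16 h at 37 °C in the presence of chenodeoxycholic acid (50 uM final); signal from B/G FRET substrate after 2 h at room temperature.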

[15] = qHTS assay to identify small molecule agonists of the farnesoid-X-receptor (FXR) signaling pathway - cell viability counter screen (AID 743218); note: nearly all actives have a fitted effect of over 45% in size
Method in brief: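 In GeneBLAzer FXR-UAS-bla HEK 293T cells, compounds act for 16 h at 37 C. Cell viability is then scored in the reporter wells by CellTiter-Glo, 30 min at RT, luminescence.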

[16] = molecular target: Bile acid receptor (Homo sapiens) (UniProt Q96RI1); test: qHTS assay to identify small molecule agonists of the farnesoid-X-receptor (FXR) signaling pathway (AID 743220; active = well fitted activation curve with a large enough effect in the signal ratio in the repeat runs, not every such curve was filed as active; the % refers to the signal ratio)
Method in brief: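 Beta-lactamase reporter under UAS control in GeneBLAzer FXR HEK 293T cells (5000/well) measured with LiveBLAzer FRET substrate after 2 h at room temperature. Compound exposure lasted 16 h at 37C.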

[17] = qHTS assay to identify small molecule antagonists of the farnesoid-X-receptor (FXR) signaling pathway - cell viability counter screen (AID 743221; active = well fitted cell-killing curve with a large enough effect in the repeat runs, not every such curve was filed as active; note: nearly all actives have a fitted effect of over 50% in size)
Method in brief: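 Luminescence from CellTiter-Glo measures cytotoxicity in GeneBLAzer FXR-UAS-bla HEK 293T cells. Cells were exposed to compounds with 50 uM chenodeoxycholic acid (final) for 16 h at 37 C, in wells also used for the reporter readout.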

[18] = molecular target: Vitamin D3 receptor (Homo sapiens) (UniProt P11473); test: qHTS assay to identify small molecule agonists of the vitamin D receptor (VDR) signaling pathway (AID 743222; calls by dose curve)
Sequence of Vitamin D3 receptor (Homo sapiens) (P11473 whole entry, looked up): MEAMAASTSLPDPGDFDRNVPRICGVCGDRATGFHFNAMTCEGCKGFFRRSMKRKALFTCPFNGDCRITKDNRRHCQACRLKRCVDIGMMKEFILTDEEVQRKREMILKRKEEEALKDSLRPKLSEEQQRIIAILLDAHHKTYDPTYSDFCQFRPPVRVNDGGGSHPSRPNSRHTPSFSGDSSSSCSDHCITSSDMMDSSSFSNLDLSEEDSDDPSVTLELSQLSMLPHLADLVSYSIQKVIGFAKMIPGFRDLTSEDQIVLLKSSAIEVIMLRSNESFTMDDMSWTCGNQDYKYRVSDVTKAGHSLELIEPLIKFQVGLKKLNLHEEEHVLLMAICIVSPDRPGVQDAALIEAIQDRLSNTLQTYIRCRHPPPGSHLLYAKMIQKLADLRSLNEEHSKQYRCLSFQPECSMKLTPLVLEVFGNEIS
Method in brief: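 Agonist activity measured in VDR-bla reporter cells. Exposure 16 h, 37C, 5% CO2; detection by B/G FRET substrate, 2 h RT.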

[19] = molecular target: Vitamin D3 receptor (Homo sapiens) (UniProt P11473); test: qHTS assay to identify small molecule antagonists of the vitamin D receptor (VDR) signaling pathway (AID 743223; active = well fitted inhibition curve with a large enough effect in the signal ratio in the repeat runs, not every such curve was filed as active; the % refers to the signal ratio)
Method in brief: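 Antagonist mode uses 1alpha,25-dihydroxyvitamin D3 at 3 nM final as stimulus. VDR-bla cells receive compounds in DMSO, incubate 16 h at 37C, then a beta-lactamase FRET substrate for 2 h at room temperature before fluorescence measurement.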

[20] = molecular target: Aryl hydrocarbon receptor (Homo sapiens) (UniProt P35869); test: qHTS assay to identify small molecule that activate the aryl hydrocarbon receptor (AhR) signaling pathway (AID 743085); note: nearly all actives have a fitted effect of over 15% in size; note: potency is the fitted concentration of half-maximal effect;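 for activation: HG2L7.5c1 human HepG2 liver cells with stably integrated DRE-driven firefly reporter; series mostly up to about 70 µM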
Sequence of Aryl hydrocarbon receptor (Homo sapiens) (P35869 whole entry, looked up): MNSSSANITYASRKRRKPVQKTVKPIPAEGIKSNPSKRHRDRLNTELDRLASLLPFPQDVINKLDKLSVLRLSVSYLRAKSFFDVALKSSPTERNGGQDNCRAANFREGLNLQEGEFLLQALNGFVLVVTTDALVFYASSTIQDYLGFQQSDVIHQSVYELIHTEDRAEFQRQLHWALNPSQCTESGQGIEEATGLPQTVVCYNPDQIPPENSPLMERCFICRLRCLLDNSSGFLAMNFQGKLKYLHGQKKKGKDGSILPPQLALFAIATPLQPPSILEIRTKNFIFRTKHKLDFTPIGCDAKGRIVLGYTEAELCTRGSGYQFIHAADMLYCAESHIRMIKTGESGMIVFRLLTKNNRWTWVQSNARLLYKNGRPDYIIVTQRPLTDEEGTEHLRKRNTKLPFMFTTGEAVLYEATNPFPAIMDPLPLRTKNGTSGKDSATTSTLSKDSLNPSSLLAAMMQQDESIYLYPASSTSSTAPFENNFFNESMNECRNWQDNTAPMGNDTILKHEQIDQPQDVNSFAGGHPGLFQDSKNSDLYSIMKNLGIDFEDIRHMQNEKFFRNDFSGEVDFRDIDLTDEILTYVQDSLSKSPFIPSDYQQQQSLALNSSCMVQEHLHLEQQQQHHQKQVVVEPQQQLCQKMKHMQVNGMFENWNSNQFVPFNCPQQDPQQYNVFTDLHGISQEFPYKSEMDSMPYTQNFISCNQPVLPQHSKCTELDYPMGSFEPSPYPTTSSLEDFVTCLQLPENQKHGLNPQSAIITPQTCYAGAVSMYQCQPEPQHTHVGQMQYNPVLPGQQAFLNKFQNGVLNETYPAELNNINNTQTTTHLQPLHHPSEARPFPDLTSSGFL
Method in brief: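 Cell line HG2L7.5c1 (human hepatoma, 20× DRE-luc). Plated, 5 h 37C, compound/DMSO added, 24 h 37C. CellTiter-Fluor 30 min 37C → fluorescence; then ONE-Glo 30 min RT → luminescence.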

SMILES	Potency [1]	Potency [2]	outcome [3]	outcome [4]	Potency [5]	Potency [6]	outcome [7]	outcome [8]	outcome [9]	Potency [10]	outcome [11]	Potency [12]	outcome [13]	outcome [14]	outcome [15]	outcome [16]	Potency [17]	outcome [18]	outcome [19]	Potency [20]
N#CCc1ccccc1[N+](=O)[O-]	inactive	inactive	inactive	inactive	inactive	inactive	inactive	inactive	inactive	inactive	inactive	inactive	inactive	inactive	inactive	inactive	inactive	inactive	inactive	
CCCCCCOC(=O)CC(CC(=O)OCCCCCC)(OC(=O)CCC)C(=O)OCCCCCC	inactive	inactive	inactive		inactive		inactive	inactive	inactive	inactive	inactive	inactive			inactive		inactive	inactive		inactive
COC[C@H](c1ccc(C(F)(F)F)cc1)N1CCN(C2(C)CCN(C(=O)c3c(C)ncnc3C)CC2)C[C@H]1C	inactive	inactive	inactive		inactive		inactive	inactive	inactive		inactive	inactive	inactive		inactive		inactive	inactive		inactive
C=C(C)C(=O)OCCC(C)OC(=O)C(=C)C (stereo unspecified)	inactive	inactive	inactive	inactive	inactive	inactive	inactive	inactive	inactive	inactive	inactive	inactive	inactive		inactive		inactive		inactive	
CCOC(=O)[C@H](CCc1ccccc1)N[C@@H](C)C(=O)N1CCC[C@H]1C(=O)O	inactive		inactive		inactive		inactive	inactive	inactive		inactive		inactive	inactive	inactive		inactive	inactive		inactive
CCCCCCCCN(C)CCCCCCCC	inactive	inactive	inactive	inactive	inactive	inactive	inactive	inactive	inactive	inactive	inactive	inactive	inactive		inactive		inactive		inactive	
Cc1ccccc1Br	inactive	inactive	inactive	inactive	inactive	inactive	inactive	inactive	inactive	inactive	inactive	inactive	inactive	inactive	inactive	inactive	inactive	inactive	inactive	
Cc1nc(-c2ccc(OCC(C)C)c(C#N)c2)sc1C(=O)O	inactive	inactive	inactive		inactive		inactive	inactive	inactive	inactive		inactive			inactive		inactive			0.0298 µM (active)
C[C@H]1O[C@@H](n2cc(F)c(=O)[nH]c2=O)[C@H](O)[C@@H]1O	inactive	inactive	inactive		inactive		inactive	inactive	inactive	inactive		inactive			inactive		inactive			inactive
O=C(O)Cc1cc(I)c(Oc2cc(I)c(O)c(I)c2)c(I)c1	inactive	inactive			19.1 µM (active)			inactive		inactive		inactive								inactive
O=C(O)c1ccc[n+]([O-])c1	inactive	inactive	inactive	inactive	inactive	inactive	inactive	inactive	inactive	inactive	inactive	inactive	inactive		inactive		inactive		inactive	
CNc1ncnc2nc[nH]c12	inactive	inactive	inactive		inactive		inactive	inactive	inactive	inactive	inactive		inactive		inactive			inactive		inactive
COc1cccc(Br)c1	inactive		inactive		inactive	inactive	inactive	inactive	inactive	inactive	inactive	inactive	inactive		inactive		inactive			inactive
OC/C=C/c1ccccc1	inactive	inactive			inactive	inactive	inactive	inactive	inactive	inactive	inactive	inactive			inactive		inactive		inactive	inactive
CCn1cc(C(=O)O)c(=O)c2cc(F)c(N3CCN(C)CC3)cc21	inactive	inactive	inactive	inactive	inactive	inactive	inactive	inactive	inactive	inactive	inactive	inactive	inactive		inactive		inactive			
CCCCC1CCCCC(=O)O1 (stereo unspecified)	inactive	inactive		inactive	inactive		inactive	inactive		inactive		inactive	inactive		inactive		inactive	inactive	inactive	inactive
Nc1ccn(C2CO[C@H](CO)O2)c(=O)n1 (stereo partly specified)	inactive	inactive	inactive		inactive		inactive	inactive		inactive		inactive		inactive	inactive	inactive	inactive	inactive	inactive	inactive
CCCCCN(CCCCC)C(=O)C(CCC(=O)O)NC(=O)c1ccc(Cl)c(Cl)c1 (stereo unspecified)	inactive	inactive	inactive		inactive		inactive	inactive		inactive		inactive	inactive		inactive		inactive			inactive
CC(C)=CCC/C(C)=C/C(=O)O	inactive	inactive			inactive	inactive	inactive	inactive	inactive			inactive			inactive		inactive			inactive
